# Measured values taken from PubChem BioAssay (NCI).
# The panel holds about 79,000 compounds, 15% with a hit somewhere; the sample as a whole holds those more often. A number with no mark means an inactive call. Activity calls are given as the source filed them. No stated cut-off is given here; in the data, active means growth inhibition above about 70%; inactive means the rest.
# Key:
# [1] = NCI Yeast Anticancer Drug Screen. Data for the rad50 strain (AID 155);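 further: 0% = growth of vehicle-only cultures of the same strain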; conditions: S. cerevisiae rad50 strain growth inhibition; at 50.0 µM; active compounds read high
# How it was run: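 Vehicle-treated cultures provide the reference for the growth inhibition reported for compound-exposed, repair-deficient yeast.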
# [2] = NCI Yeast Anticancer Drug Screen. Data for the mec2-1 strain (AID 157); conditions: S. cerevisiae mec2-1 strain, at 50.0 µM, active compounds read high
# How it was run: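 Cells of the genetically defined mec2-1 yeast strain are incubated with test compound. Inhibition of growth is calculated against vehicle-treated controls.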
# [3] = NCI Yeast Anticancer Drug Screen. Data for the sgs1 mgt1 strain (AID 161);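 further: 0% = growth of cultures given vehicle only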; conditions: S. cerevisiae sgs1 mgt1 strain, at 50.0 µM, active compounds read high
# How it was run: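 Read-out: growth inhibition vs vehicle controls. Cells: mutant yeast strain deficient in DNA damage repair.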
# [4] = NCI Yeast Anticancer Drug Screen. Data for the cln2 rad14 strain (AID 165);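 further: 0% = growth equal to vehicle treated cultures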; conditions: S. cerevisiae cln2 rad14 strain, at 50.0 µM, active compounds read high
# How it was run: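 The screen exposed genetically defined yeast (cln2 rad14) to test compounds and scored growth inhibition relative to vehicle-treated controls.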
# [5] = NCI Yeast Anticancer Drug Screen. Data for the bub3 strain (AID 167); conditions: S. cerevisiae bub3 mutant strain, at 50.0 µM, active compounds read high
# How it was run: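 Mutant yeast screening strain plus compound; vehicle-treated cultures serve as the 0% inhibition reference.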
# [6] = NCI Yeast Anticancer Drug Screen. Data for the mlh1 rad18 strain (AID 175); conditions: S. cerevisiae mlh1 rad18 strain growth inhibition; at 50.0 µM; active compounds read high
# How it was run: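 Compound-treated yeast growth, normalised to vehicle controls. Strain bears defined DNA repair mutations.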
Compound,growth inhibition [1],growth inhibition [2],growth inhibition [3],growth inhibition [4],growth inhibition [5],growth inhibition [6]
CC1OC(OC2C(O)CC(OC3C(O)CC(OC4CCC5(C)C(CCC6C5CCC5(C)C(C7=CC(=O)OC7)CCC65O)C4)OC3C)OC2C)CC(O)C1O (centres undefined),7.6%,2.4%,-17.5%,16.8%,6.65%,27.2%
CCCCn1cnc2c(SCc3ccc(Cl)cc3Cl)nc(N)nc21,1.15%,25.2%,7.35%,21.2%,15.3%,-8.2%
C/C(Cc1ccccc1)=N\NC(N)=S,13.3%,1.15%,27.6%,-12.7%,8.5%,29.5%
Cc1ccc2c(c1)Nc1ccccc1P2(=O)O,7.8%,-3.15%,-40%,37.6%,14.3%,-15.4%
N=C(/C(=C/c1cccc2ccccc12)c1ccccc1)c1ccccc1,13.8%,10.2%,14.1%,-7.6%,-13.7%,13.6%
CC(=O)NCC1OC2COC(c3ccccc3)OC2C2N=C(c3ccccc3)OC12 (centres undefined),-9.45%,1.3%,8.5%,7.8%,14.8%,81.8% (active)
Cc1cc2[nH]c3c(C#N)c(O)c(C(C)C)c(=O)n3c2cc1C,-1.05%,7.8%,11.6%,1.35%,10.8%,11.2%
[Cu+2].[Cu+2].[O-]c1ccccc1C=Nc1ccccc1[O-].[O-]c1ccccc1C=Nc1ccccc1[O-],7.25%,-0.95%,-1.2%,16.9%,2.1%,1.55%
c1ccc(C(Sc2c[nH]c3ccccc23)(c2ccccc2)c2ccccc2)cc1 (tested in a mixture with another compound),-20.4%,-11.7%,9.8%,1.9%,-38.5%,-25.1%
CCOC(=O)c1ccc(NC(NC(=O)CC)(C(F)(F)F)C(F)(F)F)cc1,-26.6%,-20.4%,-69.2%,-19.1%,-8.9%,-54%
CO/N=C\c1cc[n+](C)cc1,11.7%,24.6%,18.9%,30.7%,55%,19.2%
CSc1nc2c(c(=O)n1C)N=C(c1ccc(Cl)cc1)CC(c1ccccc1)N2 (centres undefined),16%,3.25%,-5.6%,11.4%,-11.6%,15.8%
CCCCCCCCCCCC(=O)Nc1ccc(N(C)C(C)=O)cc1,-14.4%,-3.95%,-9.1%,-1.35%,7.2%,-10.1%
Cc1ccc(Sc2cccc3c2C(=O)c2c(Sc4ccc(C)cc4)cccc2C3=O)cc1,-18.9%,9.05%,-24.5%,-12.4%,-2.7%,-11.3%
O=C(c1ccc(Cl)cc1)c1cccc(Cl)c1,-6.35%,-16.1%,-3.7%,-1.5%,-10%,6.3%
Cc1cc(Cl)cc(CN(C)Cc2c(C)[nH]c(=O)[nH]c2=O)c1O,-31.4%,-17.1%,-17.2%,2.65%,-0.5%,-8.9%
O=c1c2[nH]cnc2ncn1Cc1ccccc1,0.95%,1.35%,0.3%,-32.5%,-20.6%,-6.25%
COc1ccc2[nH]c(=O)ccc2c1,1.6%,0.35%,-2.3%,-0.5%,12.7%,-2.95%
N#CCCP(=O)(O)CO,-6.5%,-13.3%,1.1%,0.1%,3.9%,-26.7%
COc1ccc(-c2c(C(C)=O)c(-c3ccccc3)n(C3OC(CO)C(O)C(O)C3O)c(=S)c2C#N)cc1 (centres undefined),-17.7%,-3.7%,6.6%,3.95%,1.3%,6.2%

Compound,growth inhibition [1],growth inhibition [2],growth inhibition [3],growth inhibition [4],growth inhibition [5],growth inhibition [6]
CCCCS(=O)CC(CO)NC(=O)/C=C/c1c(C)[nH]c(=O)[nH]c1=O (centres undefined),12.9%,22.8%,12.8%,22.1%,-3.25%,33.9%
O=[N+]([O-])c1ccc2c(c1)/C(=N/O)CCC2,0.5%,-0.55%,1.05%,-86.4%,-15.8%,4.05%
SCCNCc1ccccn1,-22.1%,-36.1%,-17.4%,14.3%,-37.4%,-3.65%
COc1cc2c3c(c1)-c1c(ccc(OC)c1Oc1nnnn1-c1ccccc1)CC3N(C)CC2 (centres undefined),30.4%,26.2%,28.9%,52.4%,27.8%,80.5% (active)
COc1ccc(CCN=C(c2ccccc2)c2ccccc2)cc1OC,22.4%,10.2%,8.75%,-27.4%,10.3%,12.7%
CCN(CC)c1ccc(Br)cc1,32.9%,4%,4.55%,-2.5%,14.2%,33.9%
CC(C)=CCC(C)c1ccccn1 (centres undefined),-2.45%,5.5%,10.3%,-12.8%,10.9%,-4.2%
COC(=O)C1C(=O)CC2CCCCC21 (centres undefined),2.75%,-19.6%,-13.9%,20.6%,-22.3%,16.8%
FC(F)(F)C1(C(F)(F)F)C2CCC3(CC(F)(F)C(F)(F)S3)C1C2 (centres undefined),-1.05%,-27.9%,-4.25%,22.9%,7.65%,30.6%
O=C1C=CSc2ccccc2N1,-2.4%,2.5%,-2.15%,4.4%,2.45%,4.5%
CCCCCCCCCCCCCCCCOc1ccc(/C=N/Nc2ccccc2)cc1OC,-20.1%,-22.2%,-25.9%,0.95%,-32%,-13.6%
COc1cc(CC2c3cccc(Oc4ccc(C)cc4)c3CCN2C)ccc1Oc1ccc(C)cc1 (centres undefined),98% (active),98.2% (active),98.7% (active),96.5% (active),97.4% (active),98% (active)
NC1=C(O)c2cccc3cccc(c23)C1=O,9.95%,12.2%,11.8%,2.35%,9.45%,16.4%
Cc1cc(-c2cscn2)c(O)c([N+](=O)[O-])c1,3.05%,3.9%,27.2%,12.4%,1.5%,7.6%
CCOC(=O)c1nc2ccccc2c(=O)n1NC(=S)Nc1ccc(Cl)cc1,-40.4%,5.95%,-1.2%,8.8%,-4.15%,-15%
O=c1c2ccccc2nc(-c2ccccc2)n1/N=C/c1ccccc1O,1.15%,38.8%,34.6%,-5.65%,32.9%,27.1%
Cc1c(Cc2c(C)n(C)n(-c3ccccc3)c2=O)c(=O)n(-c2ccccc2)n1C,9.55%,-1.7%,-0.25%,13.4%,9.9%,9.5%
COc1ccc(-c2nc3ccccc3[nH]2)cc1,16.4%,-2.7%,1.7%,-4%,-21.5%,-3.1%
O=C1CCCCCCN1,8.9%,-33.4%,1.5%,16.6%,-17.2%,12.6%
